From PubChem BioAssay
ClpP mod = qHTS Assay for Activators of ClpP | Potency, µM (doses to about 57.5 µM), for inactives: top-dose activity change, negative = active | 340,000 compounds, 1.9% hits | ATP-dependent Clp protease proteolytic subunit (Bacillus subtilis (strain 168)), P80244 | purified B. subtilis ClpP, FRET peptide cleavage, 20 min; active = well fitted falling curve with a large enough effect; inconclusive = small, poorly fitted or top-dose-only effect; inactive = no such curve, though single readings can be large or run the other way; note: potency is the fitted concentration of half-maximal effect; the source files actives as falling curves though it sought activators and does not explain the sign; nearly all actives have a fitted effect of over 65% in size
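FRET quenching reversal measured ClpP activation: 10 microg/mL B. subtilis ClpP at pH 8 with the FRET-FV decapeptide, read at 430 nm after 320 nm excitation. The 20-min minus 0-min signal was scaled between DMSO/no-enzyme wells and ADEP (5.8 microM final).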
DT40 TDP1 no CPT = qHTS for Inhibitors of human tyrosyl-DNA phosphodiesterase 1 (TDP1): qHTS in cells in absence of CPT. DT40 Tdp1-/- hTDP1 cells, no CPT, ATP luminescence, 48 h. Potency, µM (series often up to 46.2 µM), for the others: at the highest dose activity change, negative = growth inhibition, actives largely listed as inhibitors. 420,000 compounds, 15% hits. AID 686978, 2013; note: potency is the fitted concentration of half-maximal effect; % is set by controls: 0 for no effect and ±100 for the full control effect; nearly all actives have a fitted effect of over 55% in size
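Stably hTDP1-transfected Tdp1-null chicken DT40 cells were treated with library compounds minus camptothecin and grown for at least 48 hr at 37 °C, after which cellular ATP was quantified by luminescence.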
DRD3 antagonist = blocks the human D3 dopamine receptor; D3R cells, DiscoveRx beta-arrestin luminescence, antagonist mode; stronger effect = lower value; P35462; AID 652054; max response, negative = inhibition, %; 360,000 compounds, 2.5% hits; in the data active = max response below about -50%; inconclusive = no clear call, values can overlap the other calls; note: % is set by controls: 0 for no effect and ±100 for the full control effect
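Cells plated overnight at 1500 cells/well, then exposed to library compounds with dopamine controls for 90 minutes at 37 degrees C. DiscoveRx reagent added for 30–60 minutes at room temperature; luminescence read, quantitative HTS format.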
IL1B secr inh = inhibitors of inflammasome signaling (IL-1 beta secretion) | 360,000 compounds, 4.7% hits | THP-1 LPS/ATP IL-1B secretion, AlphaLISA, 16 h; stronger effect = lower value | activity change, % at 57.5 µM; in the data active = activity change below about -50%; inconclusive = mostly about -30% to -49%; note: % is set by controls: 0 for no effect and ±100 for the full control effect
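Secreted IL-1B measured by AlphaLISA bead assay after 16 h compound exposure of THP-1 cells; compounds (final up to 57.5 uM) added 1 h before LPS (250 ng/mL) and ATP (1.25 mM) stimulation; lower signal means less secretion.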
TDP1 cell CPT = DT40-hTDP1 cell growth loss with CPT; chicken DT40 Tdp1-/-;hTDP1 cells + 20 nM CPT, ATP luminescence, 48 h; Potency, µM (doses to about 46.2 µM), for inactives: at the top dose activity change, negative = growth inhibition, actives largely listed as inhibitors; 420,000 compounds, 12% hits; AID 686979; note: potency is the fitted concentration of half-maximal effect; % is set by controls: 0 for no effect and ±100 for the full control effect; nearly all actives have a fitted effect of over 55% in size
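Chicken DT40 Tdp1-/- cells complemented with human TDP1, 400 cells/well, exposed to compounds plus 20 nM camptothecin for at least 48 h at 37 C; viability read as ATP content by CellTiter-Glo luminescence.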
DRD3 agonist = D3 dopamine receptor (human) agonism; D3R DiscoveRx beta-arrestin cells, luminescence, 90 min; max activation, %; 410,000 compounds, 0.58% hits; AID 652048; in the data active = max activation above about 30%; note: 0% is about no effect
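Cells at 1500/well, incubated overnight, then treated with pinned compounds (dopamine as control) for 90 min at 37 degrees C. DiscoveRx reagent added for 30 - 60 minutes at room temperature; luminescence read.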
Starred values were filed as active, the others as inactive; ? = inconclusive; . = no result given; [ ] = dose if it differs, or a comment. In the library only some 21% were active in any assay of this set; here they are far more common. Unless noted, calls come from the whole dose curve; as a rule, active = well fitted inhibition curve with a large enough effect; inconclusive = small, poorly fitted or top-dose-only effect; inactive = flat fitted curve, though single readings scatter.

SMILES | ClpP mod | DT40 TDP1 no CPT | DRD3 antagonist | IL1B secr inh | TDP1 cell CPT | DRD3 agonist
CSc1ccc(CCNC(=O)c2ccc(-c3nc(COc4ccccc4)c(C)o3)cc2)cc1 | -2% | -17% | . | . | -10% | 6
Cn1c(=O)c2c(nc(NCC3CCCO3)n2Cc2cccc(Br)c2)n(C)c1=O (stereo not drawn) | -3% | 15µM* | 2 | 0 | ? | 0
O=C(CSc1ccccn1)Nc1cccc(S(=O)(=O)N2CCCC2)c1 | -1% | -8% | 62 | 1 | -7% | 5
CCCn1c(N)c(N(CCOC)C(=O)c2cc3ccccc3cc2OC)c(=O)[nH]c1=O | -7% | 10% | 5 | 12 | 4% | 1
Cc1c(C(=O)NCc2cccs2)sc(=O)n1Cc1ccc(S(=O)(=O)N(C)C)cc1 | 0% | 23µM* | 49 | -20 | ? | -1
Cc1cccc(NC(=O)CSc2nc3ccccc3nc2N2CCCCC2)c1C | -1% | 12µM* | . | . | 23µM* | -19
CC(=O)Nc1cc(-c2ccccc2N(C)C)cn2c(-c3ccccc3)cnc12 | -25% | 23µM* | 5 | 6 | 16µM* | 0
CC(C)(C)C(=O)NN=C1CCC(c2ccccc2)CC1 (stereo not drawn) | 1% | 8% | 38 | 28 | -42% | 4
COc1ccc(C(=O)NCC(c2ccc(Cl)cc2)N2CCCCC2)cc1 (stereo not drawn) | 1% | 12µM* | . | . | 15µM* | -17
COc1ccc(OCCn2cc(/C(N)=N/O)c3ccccc32)cc1 | -2% | ? | 6 | -57* | -17% | -3
CCCNC(=O)C1CC(=O)N(c2ccc(OCc3ccc(F)cc3)cc2)C1 (stereo not drawn) | -1% | -26% | 3 | 3 | -24% | 9
COc1ccc(OC)c(CCNC(=O)CC2(CC3=NS(=O)(=O)c4ccccc4N3)CCCC2)c1 | 0% | ? | 16 | -13 | 12µM* | -4
COc1ccc2c(c1)c(C(=O)CN1CCOCC1)c(C)n2C | -2% | -22% | 3 | 20 | -1% | 2
C=C(Cl)COc1ccc2c(C)cc(=O)oc2c1 | 10µM* | ? | 15 | -4 | ? | 0
CSc1ccc(CN2CCC(C)(Oc3ccc4ccccc4c3)C2)cc1 (stereo not drawn) | ? | ? | ? | 16 | ? | -14
CC1(c2ccc(Cl)c(Cl)c2)NC(=S)N2C1NC(=S)N2c1ccccc1 (stereo not drawn) | -1% | ? | -13 | -73* | -22% | -2
CC[C@@H](C)[C@@H](N)C1=N[C@H](C(=O)N[C@@H](CC(C)C)C(=O)N[C@@H](CCC(=O)O)C(=O)N[C@@H](C(=O)N[C@@H]2CCCCNC(=O)[C@@H](CC(N)=O)NC(=O)[C@@H](CC(=O)O)NC(=O)[C@@H](Cc3cnc[nH]3)NC(=O)[C@@H](Cc3ccccc3)NC(=O)[C@@H]([C@H](C)CC)NC(=O)[C@@H](CCCN)NC2=O)[C@@H](C)CC)CS1 | . | -12% | . | . | 11% | 16
Cc1oc(-c2ccccc2NC(=O)c2ccccc2)nc1CNC(=O)c1c(-c2ccccc2)noc1C | . | -12% | . | . | 0%[9.04 µM] | .
Cc1nc(N2CCN(C)CC2)c2c(C)c(C(=O)Nc3ccc(F)cc3)sc2n1 | -3% | ? | ? | -78* | ? | -8
CC(=O)Nc1ccc(-c2cc(C(=O)O)c3ccc(C)cc3n2)cc1 | . | -5% | -12 | 7 | 2% | -5
COc1ccc(-c2cc(=O)oc3cc(OCc4nn[nH]n4)ccc23)cc1 | -26% | -16% | -53* | 62 | 1% | -5
CCCCOC(=O)CSc1nc2ccccc2o1 | . | -14% | -15 | . | 7% | 6
Cc1cccc(N2CCN(C(=S)Nc3ccc4nc(N5CCN(C)CC5)cc(C)c4c3)CC2)c1C | 0% | 1µM* | -25 | 4 | 1.3µM* | -2
COc1ccc(C(=O)N/C(=C\c2cccc3ccccc23)C(=O)N2CCN(C)CC2)cc1 | -1% | 18µM* | -21 | ? | ? | -17
COc1cc(C2NC(=O)NC(C)=C2C(=O)OCC2CCCO2)ccc1O (stereo not drawn) | 1% | -10% | 13 | 1 | -14% | 31*
SMILES | ClpP mod | DT40 TDP1 no CPT | DRD3 antagonist | IL1B secr inh | TDP1 cell CPT | DRD3 agonist
Cc1ccc2c(=O)c(C(=O)c3cccc(Cl)c3)cn(CC(=O)NC3CCCCC3)c2n1 | -4% | -6% | . | . | -17% | 3
COc1cccc(Nc2nc3c(S(=O)(=O)c4cc(C)ccc4C)nnn3c3ccsc23)c1 | -14% | ? | . | . | -25% | -1
CCn1cc(S(=O)(=O)c2ccccc2)c(=O)c2cc(F)c(N3CCCCCC3)cc21 | 32µM* | ? | . | . | ? | 3
O=C(/C=C/c1ccncc1)c1ccc(NC(=O)c2ccccc2F)cc1 | . | 2.9µM* | -67* | -104* | 4.1µM* | -24
CCOc1ccc(S(=O)(=O)NCc2cccnc2)cc1C(C)C | 0% | ? | 10 | 15 | ? | 5
Cc1cc(C(F)F)n2nc(C(=O)Nc3ccc(C(C)C)cc3)nc2n1 | -3% | -30% | . | . | -17% | 8
CC(c1ccco1)N(C(=O)c1ccccc1NS(=O)(=O)c1ccc(Cl)c([N+](=O)[O-])c1)c1ccccn1 (stereo not drawn) | -4% | ? | -24 | -86* | ? | -15
COC(=O)c1ccc(NC(=S)N2CCN(CCO)CC2)cc1 | -3% | 2% | -10 | -5 | -2% | -2
Cc1c(NC(=O)c2ccc(Cl)c([N+](=O)[O-])c2)cccc1-n1cnnn1 | 0% | ? | ? | -99* | ? | -11
COc1ccc(CNc2cc(C)nc3ncnn23)c(OC)c1 | 1% | 10µM* | -10 | 2 | ? | 17
COc1ccc(CCNC(=O)Cc2c(C)c3cc(OC)c(OC)cc3oc2=O)cc1 | 5% | -23% | . | . | -6% | -3
COc1ccccc1C1CN(Cc2c(O)cccc2OC)Cc2ccccc2O1 (stereo not drawn) | . | -19% | . | . | 6%[9.04 µM] | .
CCCCCc1cc(=O)oc2c(C(CCN3CCCC3)c3cc(OC)c(OC)c(OC)c3)c(OC)cc(OC)c12 (stereo not drawn) | -13% | 16µM* | -51* | -5 | 5.8µM* | -44
COc1ccc(CNC(=O)c2cccn2-c2nnc(N3CCCC3)s2)c(OC)c1 | -7% | 16µM* | . | . | ? | 11
Cc1cc(F)ccc1NC(=O)CCS(=O)(=O)c1ccc2c(c1)NC(=O)CO2 | 2% | . | . | . | . | 5
CCOc1ccccc1CNC(=O)c1oc2c(c1C)-c1nn(Cc3cccc(Cl)c3)cc1CC2 | ? | 21µM* | . | . | ? | -13
CC(=O)Nc1nc(-c2ccc3c(c2)OCO3)cs1 | 2% | -14% | 2 | -53* | ? | -12
CN1CCN(CC(O)COC(c2ccccc2)c2ccccc2)CC1 (stereo not drawn) | . | -14% | -3 | -8 | 1% | 1
O=C(CN1C(=O)S/C(=C/C=C/c2ccccc2)C1=O)Nc1ccc(C(=O)O)cc1 | . | -21% | 4 | -24 | 0% | 16
COc1ccc(S(=O)(=O)N2CCOCC2)cc1C(=O)NCC(c1ccccc1)c1ccccc1 | 2% | ? | 21 | -6 | ? | -7
CC1CN(C(=O)c2cccc(S(=O)(=O)N3CCN(c4ccc(F)cc4)CC3)c2)CC(C)O1 (stereo not drawn) | 1% | ? | 1 | 5 | 26µM* | 4
